# High-throughput results: PubChem, The Scripps Research Institute Molecular Screening Center
# Hits are enriched below; roughly 2.5% of the tested compounds scored in any of these assays.
# UHRF1 binding = human UHRF1 methylated DNA binding inhibitors; 370,000 tested, 0.75% active; UHRF1 binding to methylated oligo, TR-FRET; AID 687016; inhibition, % at 4.4 µM;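 note: UHRF1 SRA domain binding a hemimethylated CpG hairpin DNA probe; 0% = median of test compound wells and 100% = reference inhibitor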
# PRMT1 inh = PRMT1 (human) inhibition, primary screen; recombinant PRMT1, activity-based probe fluorescence polarization; inhibition, % at 2.79 µM; 370,000 tested, 1.3% active; AID 652257;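 active = inhibition above about 21% made by adding two undisclosed values, limit read from the data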
# LEDGF integ inh = blocks HIV-1 LEDGF/p75-dependent DNA integration. inhibition, % at 3.7 µM. AID 743269. 370,000 tested, 0.64% active. TR-FRET IN-LEDGF/p75 DNA integration, Eu/Cy5;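 active = inhibition above the screen-wide mean plus 3 SD, cut at about 13% in these data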;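 note: signal is the Cy5 over europium emission ratio at 671 and 618 nm; 0% = plate median of compound wells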
# MBD2 inh = blocks human MBD2 binding to methylated DNA; Q9UBB5; inhibition, % at 4.4 µM; TR-FRET, MBD2 binding to methylated oligonucleotide; 370,000 tested, 0.31% active; AID 686964; in the data active = inhibition above about 13%
# Target sequence (Q9UBB5 whole entry, looked up): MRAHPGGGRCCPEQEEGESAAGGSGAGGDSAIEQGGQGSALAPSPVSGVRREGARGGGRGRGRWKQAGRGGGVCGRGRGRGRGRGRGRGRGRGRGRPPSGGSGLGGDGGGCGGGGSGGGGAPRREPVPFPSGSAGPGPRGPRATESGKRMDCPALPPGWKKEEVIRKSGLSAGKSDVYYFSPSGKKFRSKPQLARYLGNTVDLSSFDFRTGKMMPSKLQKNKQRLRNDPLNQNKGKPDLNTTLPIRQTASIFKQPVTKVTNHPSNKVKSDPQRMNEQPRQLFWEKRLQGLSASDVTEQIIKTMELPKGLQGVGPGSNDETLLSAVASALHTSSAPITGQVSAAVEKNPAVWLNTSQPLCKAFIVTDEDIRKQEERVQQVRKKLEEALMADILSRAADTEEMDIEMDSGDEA
# UHRF1 DNA bind = counter-screen for MBD2 inhibitors: human UHRF1 methylated DNA binding inhibitors. inhibition, % at 4.4 µM. shares compounds with MBD2 inh. UHRF1 binding to methylated oligonucleotide, TR-FRET. 1,000 tested, 25% active. AID 720530;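 note: UHRF1 SRA domain binding a labeled hemimethylated CpG hairpin DNA; 0% = vehicle only and 100% = reference inhibitor with vehicle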
# MBD2 confirm = MBD2-DBD methyl-DNA binding inhibition, TR-FRET confirmation; shares compounds with MBD2 inh; TR-FRET MBD2-DBD binding to methylated oligonucleotide; inhibition, % at 4.4 µM; 1,000 tested, 26% active; AID 720531; in the data active = inhibition above about 14%
# IN multimer act = HIV-1 integrase multimerization activation, counter-screen; shares compounds with LEDGF integ inh; TR-FRET HIV-1 integrase multimerization, biochemical; activation, % at 7.7 µM; 2,000 tested, 17% active; in the data active = activation above about 8.9%
# TR-FRET interf = counter-screen for LEDGF/p75 integration inhibitors: TR-FRET optical interference | shares compounds with LEDGF integ inh | TR-FRET optical interference counterscreen, HIV-1 IN multimerization | inhibition, % at 7.7 µM | 2,000 tested, under 10 active | AID 1053135;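 active = inhibition above the mean over all tested compounds plus 3 SD, which no compound reached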;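 note: 0% = integrase with antibodies and DMSO and 100% = antibodies without integrase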
# LEDGF integ conf = confirmation of HIV-1 LEDGF/p75-dependent integration inhibitors; shares compounds with LEDGF integ inh; TR-FRET LEDGF/p75-dependent HIV-1 integration, biochemical; inhibition, % at 3.7 µM; 2,000 tested, 36% active; AID 1053136; in the data active = inhibition above about 14%
# * = called active by the depositor; i = inactive; nt = not tested or not shown. Cut-off read from the data, not from the text of the source, unless noted: active = inhibition above about 21%; inactive = the rest.
SMILES,UHRF1 binding,PRMT1 inh,LEDGF integ inh,MBD2 inh,UHRF1 DNA bind,MBD2 confirm,IN multimer act,TR-FRET interf,LEDGF integ conf
N#Cc1c(SCC(=O)Nc2nncs2)sc2c(O)cc(=O)[nH]c12,48*,46*,20*,18*,43*,23*,29*,-146,26*
Cn1nc(-c2ccccn2)nc2c(=O)n(C)c(=O)nc1-2,11,4,-24,14*,-11,13,nt,nt,nt
Cc1cccc(CN2CCN(C3CN(Cc4cn(Cc5ccc(Cl)cc5)nn4)S(=O)(=O)C3)CC2)c1 (configuration not stated),15,7,-4,13*,6,5,nt,nt,nt
Cc1ccc(C(=O)NCC(=O)NC2CCC(C)CC2)s1 (configuration not stated),-1,1,0,98*,4,1,nt,nt,nt
O=C1C=C(c2ccc(C(=O)O)cc2)C[C@@H](c2ccc3c(c2)OCO3)C1,17,7,3,16*,14,8,nt,nt,nt
Nc1ccc(C(=O)Nc2ccc(NC(=O)c3ccco3)c(O)c2)cc1,-1,0,0,-1,nt,nt,nt,nt,nt
O=C1/C(=C/c2cccnc2)CCC/C1=C\c1cccnc1,-2,-1,7,-2,nt,nt,nt,nt,nt
C=C(C)C(=O)Nc1cccc(C2=NOC3(C2)C[C@@H](C(N)=O)N(C(=O)/C=C/C=C/C)C3)c1 (some centres not stated),79*,0,18*,47*,88*,60*,41*,-205,19*
O=C1Cc2cccc(=O)c(O)c2C(=O)O1,28*,17,20*,13*,28*,11,6,-31,26*
COc1ccc(CNC(=O)[C@@H](Cc2ccccc2)NC(=O)CC[C@H]2O[C@@H](n3ccc(=O)[nH]c3=O)[C@H](O)[C@@H]2O)cc1,-2,2,4,1,nt,nt,nt,nt,nt
O=C(NNC(=O)c1ccccc1F)c1cccc(-n2cccc2)c1,46*,4,7,24*,46*,34*,nt,nt,nt
CC1(c2nnnn2Cc2ccccc2)CCC(=O)N1CCc1ccccc1F (configuration not stated),22*,8,-3,15*,13,6,nt,nt,nt
CCN(CC)CCCNc1nc2ccccc2c2[nH]c3ccc(OC)cc3c12,85*,3,19*,91*,96*,109*,2,-9,34*
CCOC(=O)c1ccccc1NS(=O)(=O)c1ccc(OCC)cc1,0,0,-3,4,nt,nt,nt,nt,nt
CC(=O)C1C(c2ccc(F)c(F)c2)NC(=O)NC1(O)C(F)(F)F (configuration not stated),3,-4,-5,24*,5,0,nt,nt,nt
Cn1c(SCc2ccccc2)nccc1=O,4,3,-4,5,nt,nt,nt,nt,nt
CCc1ccccc1NC(=O)CCS(=O)(=O)c1ccc(OC)cc1,75*,3,16*,40*,13,4,3,-11,-1
COc1ccccc1NC(=O)Nc1nnc([C@@H]2C[C@H](O)[C@@H](CO)O2)s1,-2,-4,1,-3,nt,nt,nt,nt,nt
OCCCNCc1cccc2ccccc12,18,1,3,15*,5,19*,nt,nt,nt
CN(Cc1ccccc1N1CCCC1)C(=O)c1cc2cc(Cl)ccc2o1,1,0,4,31*,11,7,nt,nt,nt
CCc1nc2ccc(C(=O)NCc3cccs3)cn2c1N(CC)CCN(C)C,18,-2,2,9,nt,nt,nt,nt,nt
CCn1c(SCC(=O)c2ccc(O)c(O)c2)nnc1-c1ccc(C)cc1,44*,8,6,15*,14,5,nt,nt,nt
COc1ccc(N(C)S(=O)(=O)c2cccc(C(=O)OCC(=O)N(C)c3ccccc3)c2)cc1,-2,-3,-2,16*,9,4,nt,nt,nt
CC12CCC(C(=O)NCc3ccc(F)cc3)(OC1=O)C2(C)C (configuration not stated),1,4,1,-4,nt,nt,nt,nt,nt
O=C(Oc1ccc(C(=S)N2CCOCC2)cc1)c1ccc(Br)cc1,0,0,0,0,nt,nt,nt,nt,nt
SMILES,UHRF1 binding,PRMT1 inh,LEDGF integ inh,MBD2 inh,UHRF1 DNA bind,MBD2 confirm,IN multimer act,TR-FRET interf,LEDGF integ conf
CCOc1ccccc1C1NC(=O)NC(C)=C1C(=O)OC1CCCC1C (configuration not stated),4,-1,0,3,nt,nt,nt,nt,nt
CCc1c(C)nc(SCC(=O)Nc2c(C)n(C)n(-c3ccccc3)c2=O)[nH]c1=O,1,1,2,20*,7,1,nt,nt,nt
Cc1cnc(NC(=O)CSc2ccccc2)s1,3,0,5,-3,nt,nt,nt,nt,nt
COc1cc(NCCCCC(C)N)c2nccc(C)c2c1 (configuration not stated),-1,3,12,-9,nt,nt,nt,nt,nt
CC(=O)N1CCOc2ccc(S(=O)(=O)NC[C@H]3O[C@@H](n4ccc(N)nc4=O)[C@H](O)[C@@H]3O)cc21,1,-5,1,0,nt,nt,nt,nt,nt
O=C(NCC1CCCO1)c1ccc2c(=O)n(CC3CCCO3)c(SCC(=O)N3CCCC3)nc2c1 (configuration not stated),0,1,3,1,nt,nt,nt,nt,nt
CN1CCCc2cc(C=O)ccc21,-2,3,1,-7,nt,nt,nt,nt,nt
Cc1ccc(NS(=O)(=O)N2CCCCC2)cc1,13,-2,2,2,nt,nt,nt,nt,nt
Cc1cc(=O)n(C2CCS(=O)(=O)C2)[nH]1 (configuration not stated),17,2,22*,14*,-2,2,-2,9,0
O=C(Nc1nnc(CCN2CCCCC2)s1)c1ccccc1Cl,25*,4,4,16*,7,2,nt,nt,nt
COc1ccc(C2CC(=O)C(c3cccc(C)c3)=CN2Cc2ccccc2)cc1 (configuration not stated),0,2,1,4,nt,nt,nt,nt,nt
CC(=O)c1cccc(-c2ccnc3c2CC(C(=O)Nc2ccc4c(c2)OCO4)O3)c1 (configuration not stated),-3,-6,5,1,nt,nt,nt,nt,nt
